beta cell repl: inducers of MIN6 beta-cell proliferation, primary screen, ATP luminescence, uHTS | MIN6 cells proliferation, ATPlite luminescence, 48 h; cells starved in 0.2% serum; 100% = growth in 10% serum | proliferation, % at 10 µM | AID 2380, 2010 | 0.29% of 330,000 active;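 active means compounds whose signal lies at least 3.5 SD above the mean of all wells on their plate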;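 further: 0% = DMSO-treated cells in low-serum medium and 100% = 10% serum control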
SMARCA2 act: SMARCA2 (BRM) function activators, primary screen, cell-based, luminescence, high throughput | MG213 cells, MMTV-luciferase reporter, dexamethasone, overnight | activation, % at 9.1 µM | 1% of 370,000 active | AID 652017, 2013; in the data active means activation above about 7.8%;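 further: 0% = vehicle wells and 100% = reference activator wells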
ALR H2O2 inh: inhibitors of human ALR sulfhydryl oxidase, primary screen, biochemical, H2O2 detection, HRP-luminol luminescence, single point; FAD-linked sulfhydryl oxidase ALR (Homo sapiens), P55789; purified ALR, DTT oxidation; inhibition, % (test concentration not listed); 3.8% of 290,000 active; AID 485317, 2010;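 active means mean replicate inhibition above about 79%, with every replicate also reaching it, limit read from the data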
Target sequence (P55789 whole entry, looked up): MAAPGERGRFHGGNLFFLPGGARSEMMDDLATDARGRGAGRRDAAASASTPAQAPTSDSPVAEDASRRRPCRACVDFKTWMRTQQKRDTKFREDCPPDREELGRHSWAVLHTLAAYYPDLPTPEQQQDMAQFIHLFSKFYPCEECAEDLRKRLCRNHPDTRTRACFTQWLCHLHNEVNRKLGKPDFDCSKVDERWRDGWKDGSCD
Exocytosis inh: LAMP-1 surface exposure blockers, TALL-104 cells – cell-based, flow cytometry, MLPCN library, primary screen | inhibition, % at 10 µM | 0.66% of 360,000 active | TALL-104 LAMP-1 surface exposure; cells stimulated with thapsigargin and PMA | AID 651702, 2012;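 active means inhibition above about 55%, limit read from the data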
M18AAP inhibitor: PfM18AAP inhibitors, malaria aminopeptidase, primary screen, biochemical, QFRET, recombinant enzyme; 1.2% of 290,000 active; inhibition, % at 7.35 µM; H-Glu-NHMec fluorogenic cleavage; AID 1822, 2009;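 active means inhibition above the campaign mean inhibition over all tested compounds plus 3 SD, cut at about 28% in these data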;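 further: 0% = plate median of test compound wells and 100% = 2 mM ZnCl2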
GASC-1 inh: inhibitors of GASC-1 histone demethylase, primary screen, biochemical, fluorescence, DELFIA europium; GST-JMJD2C(1-420) H3K9me3 demethylation; inhibition, % at 2.35 µM; 0.069% of 330,000 active; AID 2099, 2009;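 active means more than half of a compound's replicate wells show inhibition beyond 50%, single wells judged on their own value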;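 further: signal counts dimethyl H3K9 product captured on neutravidin plate; 0% = median of DMSO wells and 100% = 0.3 times that DMSO median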
Target sequence (Q9H3R0 1-420 limits assumed): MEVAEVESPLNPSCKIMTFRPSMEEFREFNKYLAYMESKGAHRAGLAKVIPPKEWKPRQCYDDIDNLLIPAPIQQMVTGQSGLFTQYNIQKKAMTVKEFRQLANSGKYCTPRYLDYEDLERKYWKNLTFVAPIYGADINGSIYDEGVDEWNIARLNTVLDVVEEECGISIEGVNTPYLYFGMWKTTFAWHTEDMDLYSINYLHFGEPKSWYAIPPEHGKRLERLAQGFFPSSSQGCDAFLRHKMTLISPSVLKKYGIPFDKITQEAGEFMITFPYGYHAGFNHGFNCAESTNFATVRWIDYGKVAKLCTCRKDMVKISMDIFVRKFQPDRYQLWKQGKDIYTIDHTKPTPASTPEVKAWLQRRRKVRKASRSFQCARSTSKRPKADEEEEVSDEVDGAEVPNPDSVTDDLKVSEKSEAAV
* marks the source's active call; other numbers are inactive results. The list is not random: actives were taken first. Their share in the collection is about 5.4%.

How did C=CCC(Nc1ccccc1)c1ccc(OC)c(OC)c1 (configuration not stated) do in these assays?
beta cell repl: 0.9; ALR H2O2 inh: 96.4*; M18AAP inhibitor: -2.5; GASC-1 inh: 1.5

How did Cc1cc(C(=O)N2CCC(CO)(Cc3cccc(C(F)(F)F)c3)CC2)n[nH]1 do in these assays?
beta cell repl: 6.4; SMARCA2 act: -1.7; ALR H2O2 inh: -0.9; Exocytosis inh: 0.2; M18AAP inhibitor: -0.8; GASC-1 inh: 5.8

How did COc1ccc(NC2CCCN(C(=O)COc3ccc(Cl)cc3C)C2)cc1OC (configuration not stated) do in these assays?
beta cell repl: -3.5; SMARCA2 act: -1.1; ALR H2O2 inh: 96.1*; Exocytosis inh: 12.1; M18AAP inhibitor: -0.3; GASC-1 inh: 1.4

Results for O=C(N1CCCCC1)N1CCN(c2ccc(Cl)cc2)CC1 ?
beta cell repl: 0.0; SMARCA2 act: -2.0; ALR H2O2 inh: 98.3*; Exocytosis inh: -2.4; M18AAP inhibitor: -12.9; GASC-1 inh: -38.1

How did COC(=O)c1cc2c(c3c4ccccc4n(S(=O)(=O)c4cccc(C)c4)c13)C(=O)N(C)C2 do in these assays?
SMARCA2 act: 1.4

Results for Cc1[nH]c(SCC(=O)Nc2cc(C(N)=O)cc(C(N)=O)c2)nc1Cc1ccccc1 ?
beta cell repl: -0.2; SMARCA2 act: -1.4; ALR H2O2 inh: 97.1*; Exocytosis inh: 0.9; GASC-1 inh: -6.3

How did O=C(NC(=S)Nc1cc([N+](=O)[O-])ccc1O)c1ccc2c(c1)OCO2 do in these assays?
beta cell repl: -6.7; SMARCA2 act: 7.4; ALR H2O2 inh: 4.3; Exocytosis inh: 10.6; M18AAP inhibitor: 11.8; GASC-1 inh: 4.2

Results for Cc1ccc(NC(=O)N/C=C/c2ccco2)cc1C ?
beta cell repl: -0.5; SMARCA2 act: 2.5; ALR H2O2 inh: 86.7*; Exocytosis inh: -3.9; M18AAP inhibitor: 0.8; GASC-1 inh: 5.4

What do the screens show for `CNC(=S)NN(c1ccccc1)c1ccccc1`?
beta cell repl: 3.3; ALR H2O2 inh: 95.3*; Exocytosis inh: -3.7; M18AAP inhibitor: 1.5; GASC-1 inh: -4.9

What do the screens show for `Oc1ccc(/C=N/NC(=S)Nc2cccnc2)c(O)c1`?
beta cell repl: -6.5; SMARCA2 act: -0.4; Exocytosis inh: 2.6; M18AAP inhibitor: 27.4; GASC-1 inh: 3.5

What do the screens show for `Cc1ccc(-c2[nH]c3ccccc3c2C(C[N+](=O)[O-])c2ccco2)cc1` (configuration not stated)?
beta cell repl: -6.8; SMARCA2 act: 1.5; ALR H2O2 inh: 93.5*; Exocytosis inh: -1.4; M18AAP inhibitor: 23.7; GASC-1 inh: -16.4

What do the screens show for `O=C(c1ccc(Cn2cc(Br)cn2)cc1)N1CCN(c2ccccc2)CC1`?
beta cell repl: -4.3; ALR H2O2 inh: -0.3; Exocytosis inh: -2.8; M18AAP inhibitor: 11.8; GASC-1 inh: 19.7

How did COc1cc(/C=N/NC(=O)c2ccc(CSc3nc4ccccc4[nH]3)cc2)ccc1O do in these assays?
beta cell repl: 0.5; SMARCA2 act: -0.9; ALR H2O2 inh: 98.9*; Exocytosis inh: -0.5; M18AAP inhibitor: -6.4; GASC-1 inh: 2.7

What do the screens show for `COc1cc2c(cc1OC)C(c1ccc(O)cc1)NCC2` (configuration not stated)?
beta cell repl: -1.3; SMARCA2 act: -3.5; ALR H2O2 inh: -2.3; Exocytosis inh: -13.0; M18AAP inhibitor: -6.8; GASC-1 inh: 4.5

What do the screens show for `CC(C)c1cc(C(C)C)c(S(=O)(=O)NCC(=O)N2CCN(c3ncccn3)CC2)c(C(C)C)c1`?
SMARCA2 act: -1.0

What do the screens show for `Cc1ccc(S(=O)(=O)Nc2cccc3ncccc23)cc1`?
beta cell repl: -2.1; SMARCA2 act: -2.5; ALR H2O2 inh: 0.2; Exocytosis inh: -0.6; M18AAP inhibitor: 4.3; GASC-1 inh: 2.5

What do the screens show for `O=c1c2ccccc2sc2ccc(NCCCN3CCOCC3)cc12`?
beta cell repl: -5.9; SMARCA2 act: 7.3; ALR H2O2 inh: 55.0; Exocytosis inh: -1.3; GASC-1 inh: 7.8

What do the screens show for `CSc1ccc(Cn2c(C)c(C(=O)NCc3ccco3)sc2=O)cc1`?
SMARCA2 act: -0.5; Exocytosis inh: 6.8

How did O=C(CCn1nnc2ccccc21)N1CCN(c2ccccc2F)CC1 do in these assays?
SMARCA2 act: -0.5

What do the screens show for `CC(C)(C)c1nnc2sc(SCCN3C(=O)c4ccccc4C3=O)nn2c1=O`?
beta cell repl: 0.1; SMARCA2 act: -3.0; ALR H2O2 inh: 98.7*; Exocytosis inh: -2.1; M18AAP inhibitor: 4.6; GASC-1 inh: 13.3

What do the screens show for `COC(=O)CCS(=O)(=O)c1cc(Cl)ccc1Cl`?
beta cell repl: -2.4; SMARCA2 act: -2.2; ALR H2O2 inh: 95.4*; Exocytosis inh: -12.6; M18AAP inhibitor: 0.0; GASC-1 inh: -1.7

How did Cc1ccc(C(O)P(=O)(OCCC(C)C)c2ccc(N(C)C)cc2)cc1 (configuration not stated) do in these assays?
beta cell repl: 2.6; SMARCA2 act: -2.1; ALR H2O2 inh: -2.7; Exocytosis inh: 59.8*; M18AAP inhibitor: 4.4; GASC-1 inh: 7.9

Results for Cc1ccc2nc(SCC(=O)Nc3cccc(Cl)c3)nc(=O)n2c1 ?
beta cell repl: -1.6; SMARCA2 act: 1.1; ALR H2O2 inh: 97.3*; Exocytosis inh: -0.4; GASC-1 inh: -0.5

What do the screens show for `COc1cc(C(=O)N/N=C/c2cn(Cc3ccccc3)c3ccccc23)ccc1O`?
beta cell repl: -2.6; SMARCA2 act: 3.7; ALR H2O2 inh: 84.6*; Exocytosis inh: 2.1; M18AAP inhibitor: 18.0; GASC-1 inh: 2.5

How did COc1ccc(NC(=O)c2c(Cl)cnn2C)c(C)c1 do in these assays?
beta cell repl: -2.7; SMARCA2 act: 1.9; ALR H2O2 inh: -2.3; Exocytosis inh: 0.2; M18AAP inhibitor: -3.0; GASC-1 inh: -1.6

What do the screens show for `COc1cccc(C2CC(=O)N3CN(c4ccccc4F)CSC3=C2C#N)c1` (configuration not stated)?
beta cell repl: 0.3; SMARCA2 act: 0.6; ALR H2O2 inh: -27.3; Exocytosis inh: 4.6; M18AAP inhibitor: 15.0; GASC-1 inh: 5.0

How did COc1cccc(CNCC(=O)Nc2ccc(N3CCOCC3)cc2)c1 do in these assays?
beta cell repl: -0.9; SMARCA2 act: -0.1; ALR H2O2 inh: 99.0*; Exocytosis inh: -1.4; M18AAP inhibitor: 10.3; GASC-1 inh: -7.1

What do the screens show for `CCCN1CCCCC(NC(=O)c2ccccc2C)C1=O` (configuration not stated)?
SMARCA2 act: 5.6

What do the screens show for `Cn1nnc2c[n+](CC(=O)c3ccc(Cl)cc3)cc(Br)c21`?
beta cell repl: -3.4; SMARCA2 act: 0.8; ALR H2O2 inh: 91.0*; Exocytosis inh: 10.2; M18AAP inhibitor: -1.6; GASC-1 inh: 0.6

From PubChem
